Results published in PubChem BioAssay (NCI).
The panel holds about 83,000 compounds, 20% with a hit somewhere; the sample as a whole holds those more often.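 Step 1: grow cells in 96-well plates. Step 2: add test compound at a single concentration. Step 3: incubate 48 h. Step 4: record percent growth.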 Unmarked numbers belong to inactive results. Activity calls are given as the source filed them. How the source made its calls: active means growth percent below 10; inactive means the rest.

Each molecule was assayed on SNB-19 CNS (assay: NCI-60 one-dose screen, 48 h (100 = growth as untreated, 0 = no growth, -100 = all killed)). Conditions: 10 µM unless noted.

Row | Compound | growth
1 | CN(C)CCCNC(=O)c1cc(NC(=O)c2cc(NC(=O)c3ccc(/C=C/c4ccccc4)cc3)cn2C)cn1C | 78%
2 | CN(C)CCOc1ccc(C(=O)C2[C@H](c3ccc(Cl)cc3)[C@@H](c3ccccc3)NC23C(=O)Nc2ccc(Br)cc23)cc1 (some centres not stated) | 54.1%
3 | COc1ccc(-c2ccc(SCC(=O)NCCc3ccc(S(N)(=O)=O)cc3)nn2)cc1 | 77.4%
4 | Cc1nc(Nc2ncc(C(=O)Nc3c(C)cccc3Cl)s2)cc(N2CCN(CCCNC(=O)COc3ccc(C4CCC(=O)NC4=O)cc3)CC2)n1 (configuration not stated) | 47.9%
5 | COc1cccc(/C=C/c2nc3ccccc3c(=O)n2CC(=O)Nc2ccc(Cl)cc2)c1 | 76.3%
6 | Cc1ccccc1[C@H]1C(C(=O)c2ccc(Cl)cc2)C2(N[C@@H]1c1ccccc1)C(=O)Nc1ccccc12 (some centres not stated) | 16.2%
7 | Cc1ccccc1[C@H]1C(C(=O)c2ccc(Cl)cc2)C2(N[C@@H]1c1ccccc1)C(=O)Nc1ccc(Br)cc12 (some centres not stated) | 38.4%
8 | Cn1cc(NC(=O)c2cc(NC(=O)c3ccc(/C=C/c4ccccc4)cc3)cn2C)cc1C(=O)NCCCN1CCOCC1 | 70.4%
9 | CCCn1cc(-c2nc(Nc3ccc(C(=O)NCCCCNc4cccc5c4C(=O)N(C4CCC(=O)NC4=O)C5=O)cc3)nc3[nH]ccc23)cn1 (configuration not stated) | 23.4%
10 | COc1c(F)ccc(C(=O)Nc2ccc3nc(NC(=O)C4CCCN(S(=O)(=O)c5ccc(C(F)(F)F)cc5)C4)sc3c2)c1F (configuration not stated) | 83.8%
11 | COc1ccc2c(c1)c(/C=N/Nc1ccc3ccccc3n1)cn2C | 71.3%
12 | COc1c(F)ccc(C(=O)Nc2ccc3nc(NC(=O)C4CCCN(S(=O)(=O)c5ccc(Br)c(F)c5)C4)sc3c2)c1F (configuration not stated) | 81.9%
13 | CC12CC[C@@H]3[C@]4(C)COC(c5cn[nH]c5-c5ccc(Br)cc5)O[C@@H]4CC[C@@]3(C)[C@@H]1CC(C1=CCOC1=O)O2 (some centres not stated) | 59.4%
14 | CC12CC[C@@H]3[C@]4(C)COC(c5cn[nH]c5-c5cccc(Cl)c5)O[C@@H]4CC[C@@]3(C)[C@@H]1CC(C1=CCOC1=O)O2 (some centres not stated) | 56.8%
15 | CCCSc1nc(Nc2ccc(S(N)(=O)=O)cc2)c(C#N)c(-c2ccc(Cl)cc2)n1 | 28.2%
16 | C=C1CC[C@@H]2[C@]3(C)COC(c4cn[nH]c4-c4ccc(Br)cc4)O[C@@H]3CC[C@@]2(C)[C@@H]1C/C=C1/C(=O)OCC1O (some centres not stated) | -36.5% (active)
17 | CCCSc1nc(Nc2ccc(S(N)(=O)=O)cc2)c(C#N)c(-c2cc(OC)c(OC)c(OC)c2)n1 | 43.8%
18 | C=C1CCC2C3(C)COC(c4ccccc4)OC3CCC2(C)C1CC(NCc1ccccc1)C1=CCOC1=O (configuration not stated) | 73.6%
19 | C=C1CC[C@@H]2[C@]3(C)COC(c4ccccc4)O[C@@H]3CC[C@@]2(C)[C@@H]1C/C=C1/C(=O)OCC1OC(C)=O (some centres not stated) | 55.5%

What follows are molecules tested on U251 CNS in the same assay as above. Conditions: 10 µM unless noted.

Row | Compound | growth
20 | O=C(COc1ccc(NC(=O)Nc2ccc(Cl)cc2)cc1)N/N=C/c1ccccc1 | -86.2% (active)
21 | COc1cc(/C=C/C(=O)c2ccccc2)ccc1Oc1nc(Nc2ccc(F)cc2)nc(N(C)C)n1 | 5.24% (active)
22 | CN(C)CCCNC(=O)c1cc(NC(=O)c2cc(NC(=O)c3ccc(/C=C/c4ccccc4)cc3)cn2C)cn1C | -14.9% (active)
23 | COc1ccc(C(=O)/C=C/c2ccc(Oc3nc(Nc4ccc(F)cc4)nc(N(C)C)n3)c(OC)c2)cc1 | 11.4%
24 | CN(C)CCOc1ccc(C(=O)C2[C@H](c3ccc(Cl)cc3)[C@@H](c3ccccc3)NC23C(=O)Nc2ccc(Br)cc23)cc1 (some centres not stated) | -93.2% (active)
25 | COc1ccc(-c2ccc(SCC(=O)NCCc3ccc(S(N)(=O)=O)cc3)nn2)cc1 | 91.1%
26 | Cc1nc(Nc2ncc(C(=O)Nc3c(C)cccc3Cl)s2)cc(N2CCN(CCCNC(=O)COc3ccc(C4CCC(=O)NC4=O)cc3)CC2)n1 (configuration not stated) | 62.6%
27 | C=C1CCC2C3(C)COC(c4ccc(F)cc4)OC3CCC2(C)C1C/C=C1/C(=O)OCC1O (configuration not stated) | -94.4% (active)
28 | O=c1onc(-c2cc3ccccc3nc2Cl)n1-c1cccc2ccccc12 | 54.8%
29 | O=C1NC(=O)/C(=C/c2ccccc2OCc2cc3ccccc3nc2Cl)S1 | 58%
30 | O=C(COc1ccc(NC(=O)Nc2ccc(Cl)c(Cl)c2)cc1)N=Nc1c(O)[nH]c2ccc(Br)cc12 | -84.7% (active)
31 | COc1cccc(/C=C/c2nc3ccccc3c(=O)n2CC(=O)Nc2ccc(Cl)cc2)c1 | 27.8%
32 | COc1ccc(C(=O)/C=C/c2cccc(Cl)c2)cc1S(N)(=O)=O | -97.1% (active)
33 | COc1cc(C2CC(c3cc(OC)c(OC)c(OC)c3)=NN2c2ccccc2)ccc1OCc1ccc(C)cc1 (configuration not stated) | 96.7%
34 | CCOP(=O)(OCCCl)c1nc(-c2ccc(C)cc2)oc1NCc1ccccc1 (configuration not stated) | 74.6%
35 | Cc1ccccc1[C@H]1C(C(=O)c2ccc(Cl)cc2)C2(N[C@@H]1c1ccccc1)C(=O)Nc1ccccc12 (some centres not stated) | -58.1% (active)
36 | Cc1ccccc1[C@H]1C(C(=O)c2ccc(Cl)cc2)C2(N[C@@H]1c1ccccc1)C(=O)Nc1ccc(Br)cc12 (some centres not stated) | -3.71% (active)
37 | Cc1cc(=O)oc2cc(OCCOc3ccc(/C=C/C(=O)Nc4ccccc4N)cc3)ccc12 | 30.7%
38 | COc1cccc(/C=C/C(=O)c2ccc(OC)c(S(N)(=O)=O)c2)c1 | -31.2% (active)

Row | Compound | growth
39 | Cn1cc(NC(=O)c2cc(NC(=O)c3ccc(/C=C/c4ccccc4)cc3)cn2C)cc1C(=O)NCCCN1CCOCC1 | -69.2% (active)
40 | CN1CCN(Cc2ccc(C(=O)Nc3cccc(C#Cc4cccc5[nH]nc(N)c45)c3)cc2C(F)(F)F)CC1 | -79.2% (active)
41 | CCCn1cc(-c2nc(Nc3ccc(C(=O)NCCCCNc4cccc5c4C(=O)N(C4CCC(=O)NC4=O)C5=O)cc3)nc3[nH]ccc23)cn1 (configuration not stated) | 54.1%
42 | COc1c(F)ccc(C(=O)Nc2ccc3nc(NC(=O)C4CCCN(S(=O)(=O)c5ccc(C(F)(F)F)cc5)C4)sc3c2)c1F (configuration not stated) | 76%
43 | Cn1nc(C(F)(F)F)cc1-c1cc(Cl)c(COc2ccc(Cl)cc2)c(-c2ccc(Cl)c(C(F)(F)F)c2)c1O | -24.8% (active)
44 | COc1ccc(C(=O)/C=C/c2ccccc2Br)cc1S(N)(=O)=O | -95.6% (active)
45 | COc1ccc2c(c1)c(/C=N/Nc1ccc3ccccc3n1)cn2C | 7.9% (active)
46 | COc1c(F)ccc(C(=O)Nc2ccc3nc(NC(=O)C4CCCN(S(=O)(=O)c5ccc(Br)c(F)c5)C4)sc3c2)c1F (configuration not stated) | 69.8%
47 | COc1cc(OC)cc(-c2cc3ccc(N(C)C)cc3c(=O)[nH]2)c1 | 7.67% (active)
48 | Clc1cccc(-c2ccc(OCCCN3CCN(c4ccncc4)CC3)cc2)c1 | -73.6% (active)
49 | CC12CC[C@@H]3[C@]4(C)COC(c5cn[nH]c5-c5ccc(Br)cc5)O[C@@H]4CC[C@@]3(C)[C@@H]1CC(C1=CCOC1=O)O2 (some centres not stated) | 53%
50 | CC12CC[C@@H]3[C@]4(C)COC(c5cn[nH]c5-c5cccc(Cl)c5)O[C@@H]4CC[C@@]3(C)[C@@H]1CC(C1=CCOC1=O)O2 (some centres not stated) | 38.6%
51 | CCCSc1nc(Nc2ccc(S(N)(=O)=O)cc2)c(C#N)c(-c2ccc(Cl)cc2)n1 | -14.8% (active)
52 | COc1ccc(-c2nc3ccc(C(=O)NN4C(=O)c5ccc([N+](=O)[O-])cc5C4=O)cc3[nH]2)cc1 | 97%
53 | C=C1CC[C@@H]2[C@]3(C)COC(c4cn[nH]c4-c4ccc(Br)cc4)O[C@@H]3CC[C@@]2(C)[C@@H]1C/C=C1/C(=O)OCC1O (some centres not stated) | -86.7% (active)
54 | Cc1cnc(C(=O)NNc2nc3cc(F)ccc3n3c(C(=O)N4CC5CC(C4)N5)ccc23)cn1 | 22.9%
55 | CCCSc1nc(Nc2ccc(S(N)(=O)=O)cc2)c(C#N)c(-c2cc(OC)c(OC)c(OC)c2)n1 | 27.4%
56 | C=C1CCC2C3(C)COC(c4ccccc4)OC3CCC2(C)C1CC(NCc1ccccc1)C1=CCOC1=O (configuration not stated) | 77.3%
57 | C=C1CC[C@@H]2[C@]3(C)COC(c4ccccc4)O[C@@H]3CC[C@@]2(C)[C@@H]1C/C=C1/C(=O)OCC1OC(C)=O (some centres not stated) | -89.9% (active)
